# Screening data (PubChem)
# Pf growth 48h: P. falciparum growth inhibition at 48 hours (one generation); Potency, µM (series often up to 28.7 µM), inactives show top-dose activity change, negative = inhibition, most hits filed as inhibitors; P. falciparum luciferase growth in erythrocytes, 48 h; 310,000 tested, 5.9% active; AID 504832; also: potency is read from the fitted curve at half-maximal effect; % is scaled to controls: 0 for no effect and ±100 for the full control effect
#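 Parasite viability was followed by luminescence of a genomically integrated firefly luciferase. Cultures held 0.1% parasitemia at 2% hematocrit (final), incubated under 5% CO2 at 37 C.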
# Pf growth 96h: P. falciparum growth inhibition at 96 hours; 320,000 tested, 6.9% active; P. falciparum luciferase reporter growth, 96 h; Potency, µM (doses to about 28.7 µM), without a hit: at the highest dose activity change, negative = inhibition, usual class: inhibitors; also: potency is read from the fitted curve at half-maximal effect; % is scaled to controls: 0 for no effect and ±100 for the full control effect
#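 Plates of compound plus infected erythrocytes (2% hematocrit, 0.05% parasitemia final) incubate 96 hours, 37 C, 5% CO2. Detection reagent added; reduced luminescence from the parasites' luciferase reporter flags inhibition.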
# Shiga inhibitor: inhibitors of Shiga toxin in Vero cells; 290,000 tested, 9.2% active; Vero cells, Shiga toxin protein synthesis inhibition reporter; AID 2315; inhibition, % at 38.7 µM; in the data active = inhibition mostly above about 28%, no sharp cut-off; inactive = mostly below about 43%; also: 0% is about no effect
# Cycloheximide cs: affects cycloheximide protein synthesis inhibition readout, counter-screen. cell reporter, cycloheximide protein synthesis inhibition counterscreen. max response, %. 300,000 tested, 12% active. AID 2314; in the data active = max response mostly above about 13%, no sharp cut-off; inactive = mostly below about 14%; also: read at 38.3 µM for the half of the compounds with a filed dose; 0% is about no effect
# NS1 inh: influenza NS1 inhibition; AID 2326; Potency, µM (highest dose often 46.1 µM), for inactives: top-dose activity, positive = more growth; 270,000 tested, 0.4% active; calls by dose curve; also: potency is read from the fitted curve at half-maximal effect; actives are rising curves; nearly all actives have a fitted effect of over 50% in size
#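 OD600 was taken as the measure of yeast growth restored by compound in an NS1-expressing S. cerevisiae strain. Cells had been washed out of glucose medium and diluted 1:100 into galactose -URA medium, pH 6.0.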
# * marks the source's active call; other numbers are inactive results; i = inactive; ? = inconclusive; · = no result shown. Compounds with a hit are over-represented: about 21% of the library has one in this group of screens. Unless noted, calls follow the shape of the dose curve; as a rule, active = well fitted inhibition curve with a large enough effect; inconclusive = small, poorly fitted or top-dose-only effect, or another doubt; inactive = no such curve, though single readings can be large or run the other way.
SMILES,Pf growth 48h,Pf growth 96h,Shiga inhibitor,Cycloheximide cs,NS1 inh
COc1cc(CNc2ccc(O)cc2)cc(Br)c1OCc1ccccc1,?,60%,-4,-2,0%
CCC(C)C(=O)Nc1cc(C(=O)OC)cc(C(=O)OC)c1 (stereo not given),·,-9%,-6,-2,8%
Fc1ccc(Cn2c(SCc3ccc(F)c(F)c3)nnc2C(F)(F)F)cc1,52%,18%,45*,14*,-58%
C=CC[n+]1c(-c2ccc(OC)c(OC)c2)csc1NNC(=O)Nc1ccccc1,7.4µM*,9.3µM*,-17,-2,2%
C[C@H](N)C(=O)NCC(=O)N[C@H]1CSSC[C@@H](C(=O)O)NC(=O)[C@H](CO)NC(=O)[C@H]([C@@H](C)O)NC(=O)[C@H](Cc2ccccc2)NC(=O)[C@H]([C@@H](C)O)NC(=O)[C@H](CCCCN)NC(=O)[C@@H](Cc2c[nH]c3ccccc23)NC(=O)[C@H](Cc2ccccc2)NC(=O)[C@H](Cc2ccccc2)NC(=O)[C@H](CC(N)=O)NC(=O)[C@H](CCCCN)NC1=O,·,·,-12,0,·
Cc1cccc(/C=N/NC(=O)c2c(-c3ccccc3)noc2C)c1O,9.3µM*,6.6µM*,-13,-3,-9%
C=CCO/N=C(/C)c1ccc(Oc2cnccn2)cc1,22%,41%,47*,27*,·
CNCCCN1c2ccccc2CCc2ccccc21,?,?,-12,-4,1%
O=C(Nc1cccc(F)c1)c1ccc2c(c1)OCO2,188%,-9%,69*,59*,-19%
CC(C)(C)c1ccc(O)c(O)c1,-17%,19%,·,·,·
Cc1ccccc1-n1ncc2c1CC(C)(C)CC2NC(=O)CCn1cncn1 (stereo not given),?,80%,5,-3,-9%
CC(C)OC(=O)[C@H]1[C@H](c2ccc(Cl)cc2)[C@@](C#N)(C(N)=O)[C@@H]2C=CC(C(N)=O)=CN21,0%,·,-2,-1,12%
Cc1ccc2[nH]c3c(NCCCN4CCCC4=O)ncnc3c2c1,?,?,71*,31*,-6%
COc1cccc(Oc2cncnc2-c2ccc(OC)cc2O)c1,5.2µM*,80%,-9,2,-140%
COc1ccc(N=C2SC(CC(=O)Nc3ccc(F)cc3)C(=O)N2Cc2ccco2)cc1 (stereo not given),?,?,28,12,8%
O=C(NC1=NCCS1)c1ccc(OCC2CCCO2)cc1 (stereo not given),216%,2%,51*,30*,-10%
Cc1cccc(C(=O)NCc2nnc(SCC(=O)Nc3nncs3)n2C)c1,-6%,?,5,-4,8%
Cc1cc(Oc2ccc(=O)[nH]n2)nc(Cl)n1,232%,358%,47*,35*,-1%
S=C(NCc1cccnc1)Nc1ccc(Oc2ccc(Cl)cc2)cc1,6%,-27%,-13,7,-5%
CC(C)c1ccc(NC2CCCN(C(=O)CCN3CCCCO3)C2)cc1 (stereo not given),11%,?,-35,1,-13%
COC(=O)c1[nH]c2ccc(C)cc2c1NC(=O)CN1CCc2cc(OC)c(OC)cc2C1,?,?,-16,-3,-8%
O=C(NCc1cn2ccccc2n1)c1ccco1,60%,-12%,37,25*,16%
Cn1cnnc1Sc1ccc(C(=O)NCCC(c2ccccc2)c2ccccc2)cc1[N+](=O)[O-],8.3µM*,?,17,0,?
CC(C)=CCN1CCNC(=O)C1CC(=O)NCc1nc(C)c(C)s1 (stereo not given),0%,2.3µM*,-3,-3,1%
CCCc1cc2c(cc1NC(=O)c1ccc(C(C)(C)C)cc1)OCO2,?,18%,29*,22*,-10%
SMILES,Pf growth 48h,Pf growth 96h,Shiga inhibitor,Cycloheximide cs,NS1 inh
CCOC(=O)c1sc(Nc2cccc(Cl)c2)nc1C,97%,0%,70*,51*,-5%
CC(=O)c1cnc(N(C)C)s1,1%,13µM*,-4,-1,0%
COc1cc2ccccc2cc1C(=O)N1CC(C)CC(C)C1 (stereo not given),0.33µM*,0.29µM*,-9,-3,-15%
C/C(=N\NC(=O)c1ccn(C)n1)c1ccc(NC(=O)C2CCC2)cc1,13%,3%,56*,27*,-8%
O=C(CC1C(=O)NCCN1Cc1ccccc1C(F)(F)F)NCCN1CCCCC1=O (stereo not given),13%,?,0,1,1%
COCCNC(=O)CSc1nc(-c2ccccc2)cs1,51%,281%,45*,25*,-5%
NS(=O)(=O)c1ccc(CCNC(=O)Cc2ccc(Cl)cc2)cc1,-3%,0%,·,1,-1%
COc1ccc([C@H]2CC(=O)C=C(c3cccc(F)c3OC)C2)cc1,13%,33%,·,·,·
CCN(CC)CCNC(=O)CS(=O)Cc1nc(-c2ccccc2Cl)oc1C (stereo not given),2%,10µM*,-5,-2,0%
Fc1ccc(CSc2ncnc3ccccc23)cc1,25%,11%,16,11,-14%
COCc1[nH]nc2c1C(c1ccc(OC)cc1)C(C#N)=C(N)O2 (stereo not given),-6%,1.3µM*,19,-1,9%
CC(=O)Nc1ccc(S(=O)(=O)N2CCN(C(C)CCc3ccccc3)CC2)cc1 (stereo not given),·,·,-26,-3,-38%
CCc1ccc(-c2ccc(C(=O)O)c(C)n2)cc1,36%,29%,47*,40*,-8%
O=C(CN1C(=O)C2CCCCC2C1=O)Nc1nc(-c2ccccn2)cs1 (stereo not given),·,?,22,-2,7%
CCN(CC)C(=O)COC(=O)C1=NN(c2cc(C)ccc2C)C(=O)CC1,?,16%,-4,3,9%
O=C(COC(=O)c1cc[n+]([O-])cc1)Nc1ccc(Cl)cc1C(F)(F)F,9%,28%,·,·,·
Cc1ccc(C(=O)O/N=C(\N)c2ccc(Br)cc2)cc1C,·,-18%,130*,42*,-23%
COc1ccc(NC(=O)NCCCCc2ccccc2)cc1,?,44%,50,22*,-1%
CCOc1ccccc1C1CC(c2ccc(Br)cc2)Nc2nc(N)nn21 (stereo not given),?,7.4µM*,-13,0,7%
COc1ccc(N(C(=O)c2ccco2)C(C(=O)NC2CCCC2)c2cccs2)cc1OC (stereo not given),?,-2%,9,-3,0%
Cc1nn(-c2ccccc2)c(C)c1C(=O)NNC(=O)C(F)(F)F,116%,2%,12,12,1%
CCNC(=O)NCc1c(C)c(C)n(Cc2ccccc2)c1-n1cccc1,?,-5%,-6,-3,·
Nc1nc(-c2ccccc2)c(N=Nc2ccc(Cl)cc2)s1,24%,37%,-7,2,6%
COc1cc(NC(=O)Cn2c(-c3cncs3)nc3ccccc32)cc(OC)c1OC,2.3µM*,18%,12,11,-142%
Cc1cc(C)c2cc(C#N)c(N3CCCN(C(=O)c4cnccn4)CC3)nc2c1,?,?,-6,-5,-4%
